# Unmarked numbers belong to inactive results. No rule for the calls is given here.
# Test system: Potassium Channel [KATP]
# Assay: CYP450 and receptor off-target profile – biochemical, Ricerca HitProfilingScreen, selectivity assay for S1P4 agonist project, late-stage follow-up (AID 504400)
# Conditions: Ricerca radioligand binding/enzyme panel plus CYP450, at 10 µM, stronger effect = higher value
compound,measurement,value
Clc1ccc(OCCOc2ccc(Br)nc2Br)c(Cl)c1,inhibition,20%
